# Reference: PubChem BioAssay AID1063 (University of Pittsburgh Molecular Library Screening Center, 2008)
# In all, about 200,000 compounds went through this assay and about 18,000 (9%) were called active. The entries come from a sample that favours actives as a whole. Unmarked numbers belong to inactive results. Rule as the data show it: active = inhibition above about 50%; inactive = the rest.
# Experiment: antileishmanial activity against promastigotes – primary screen (AID 1063);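 also: promastigotes grown with compound for 44 hours at 28 °C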
# Conditions: Leishmania major promastigotes, resazurin fluorescence viability; at 10 µM; stronger effect = higher value
row,Structure (SMILES),inhibition
1,CCN(CC)CCCNC(=O)Cn1cnc2sc(C)c(S(=O)(=O)N3CCN(c4ncccn4)CC3)c2c1=O,1.29%
2,COc1cc(SC#N)ccc1N=Cc1c(C)[nH]n(-c2ccc(C)cc2)c1=O,100% (active)
3,CCOc1ccc(NC(=O)CN(C)CC(=O)Nc2cccc(Cl)c2C)cc1OCC,84.2% (active)
4,Cc1nccn1CC(=O)N/N=C/c1ccc(O)c(O)c1,-6.58%
5,COc1ccc(C(=O)CSc2nnc(-c3ccco3)o2)cc1,-1.52%
6,C=CCn1c(C)cc(C2=NNC(=NCC)SC2)c1C,58.5% (active)
7,CCc1ccccc1NC(=O)c1cccs1,-2.12%
8,O=C(COC(=O)c1ccccc1C(=O)N1CCN(c2ccccc2)CC1)NCc1ccccc1,-2.49%
9,Cn1c(N)c(C(=O)COC(=O)c2cnc(Cl)c(Cl)c2)c(=O)n(C)c1=O,-4.42%
10,Cc1csc(CN(C)C(=O)CC2C(=O)NCCN2CC(C)(C)C)n1 (centres undefined),-1.56%
11,COc1ccccc1-c1nc(SC)n[nH]1,-6.03%
12,O=C(CCC(=O)c1cccs1)NCc1ccccc1,-10.9%
13,CC1(C)CC(N(Cc2ccccc2)C(=O)Cc2ccccc2)CCO1 (centres undefined),3.41%
14,CCC(C)C(=O)Nc1cc([N+](=O)[O-])ccc1Cl (centres undefined),72.6% (active)
15,N/C(=N\OC(=O)Cc1ccccc1[N+](=O)[O-])c1ccc(Br)cc1,10.7%
16,Cc1ccc(S(=O)(=O)NCCN2CCOCC2)cc1C,-7.43%
17,CC(=O)Nc1nc(N(C)C)nc(N(C)C)n1,2.36%
18,Cc1cc2ccccc2n1CCC(=O)O,-7.95%
19,O=C(Nc1cccc([N+](=O)[O-])c1)Nc1ccc(Cl)cn1,-0.05%
20,COc1ccc(O)c(C(=O)c2cnc3onc(C(C)C)c3c2)c1,-0.73%
21,CC(C)N1CCC(N2CCN(Cc3cccnc3)CC2CCO)CC1 (centres undefined),-2.03%
22,CCc1nnc(NC(=O)CCCSc2nc3ccccc3[nH]2)s1,12.7%
23,CC(CNC(=O)c1ccc(N)cc1)NC(=O)c1ccc(N)cc1 (centres undefined),-1.57%
24,COc1ccc(CNC(=O)CCCn2nc(C)c([N+](=O)[O-])c2C)cc1,-8.33%

row,Structure (SMILES),inhibition
1,Cc1cccc(C(=O)NC(=S)N2CCN(c3ccc([N+](=O)[O-])cc3)CC2)c1,36.9%
2,CCOC(=O)CNc1nc(Cl)nc(Nc2ccccc2)n1,6.65%
3,O=C(NCCN1C(=O)S/C(=C\c2cccnc2)C1=O)c1cccc(OC(F)F)c1,50.6% (active)
4,C[C@H](NC(=O)c1ccccc1Cl)C(=O)OCCOc1cccc(Cl)c1,-6.25%
5,Cc1ccc(NC(=O)CSCC(=O)NC2CCCCC2)cc1,14.3%
6,CC1(C)CC(=O)C(CC(=O)N2CCC(Cc3ccccc3)CC2)C(=O)C1,-0.44%
7,CCN1/C(=C/c2ccc3ccc(C)cc3[n+]2CC)Sc2ccccc21,100% (active)
8,COc1cccc2cc(/C(C)=N/NC(=O)c3ccco3)oc12,31%
9,CCOC(=O)c1cnc2c(c(C)nn2CC)c1Cl,6%
10,C=CCOCCN(C)C1=NS(=O)(=O)c2ccccc21,-5.84%
11,COCn1c(COc2ccccc2)nc2ccccc21,1.65%
12,Cc1ccc(C(=O)N2CCCCCC2)cc1Br,1.69%
13,Cc1ccc(S(=O)(=O)NC(C(=O)N2CCOCCOCCOCCOCC2)c2ccccc2)cc1 (centres undefined),-7.01%
14,CCOC(=O)N1CCN(Cc2nc3ccc([N+](=O)[O-])cc3c(=O)n2-c2cccc(OC)c2)CC1,8.07%
15,Cc1ccc(S(=O)(=O)N(C)c2ccc(OCC(=O)NC3=NCCS3)cc2)cc1,1.37%
16,COc1cc(/C=C/C2=CC(C)(C)NC(=S)N2)cc(OC)c1OC,0.1%
17,O=C1NC(c2cccc(Cl)c2)Nc2ccccc21 (centres undefined),-1.93%
18,CC1=NCCN1S(=O)(=O)c1cccc([N+](=O)[O-])c1,0.00784%
19,CCCn1c(SCC(=O)Nc2cccc(C(=O)OCC)c2)nnc1-c1ccoc1C,23.8%
20,CN1CCN(C(=O)CCc2ncc(C(F)(F)F)cc2Cl)CC1,-6.47%
21,COc1cc(/C=C(\C#N)C(=O)Nc2ccc3ccccc3c2)c([N+](=O)[O-])cc1OC,-8.56%
22,Cc1ccc(Cl)c(NC(=O)CN(C)CC(=O)Nc2ccc(F)c(F)c2F)c1Cl,0.59%
23,CCc1c(O)nc(SCC(=O)N2CCCCC2)n(-c2ccccc2C)c1=O,1%
24,Cc1ncc([N+](=O)[O-])n1CCOC(=O)c1ccc(Br)cc1,13.8%

row,Structure (SMILES),inhibition
1,CCCc1nnc(SCC(=O)N2C(C)CCCC2C)n1CC (centres undefined),-8.2%
2,O=C(Nc1nnc(C2CC2)s1)c1ccccn1,84.9% (active)
3,Cn1nnnc1-c1cc(Cl)cc(Cl)c1,5.35%
4,O=C(Nc1ccccc1C(=O)O)c1cc(S(=O)(=O)N2CCCCC2)cs1,-7.25%
5,CCCCN(C(=O)c1ccc(OC(F)(F)F)cc1)c1c(N)n(CCC)c(=O)[nH]c1=O,-4.12%
6,CC(C)(O)C(=O)NN(C(=O)c1ccccc1)c1cccc(Br)c1,3.6%
7,CC1CCCCC1NC(=O)CO/N=C/c1ccc(OC(F)F)cc1 (centres undefined),13.4%
8,Cc1ccc(-n2c(SCC(=O)Nc3ncc(Cl)cc3Cl)nc3ccccc32)cc1,89.5% (active)
9,OCCC1CN(Cc2ccc(Oc3ncccn3)cc2)CCN1CCc1ccccc1 (centres undefined),59.6% (active)
10,Cc1nccc(-c2ccc(-n3c(C)ccc3C)cc2)n1,41.6%
11,COC(=O)c1ccc(COC(=O)c2cnccn2)cc1,-1.35%
12,CSc1ccc(/C=N\NC(=O)CC(=O)NC(C)C)cc1,3.48%
13,Cc1ccc(C(=O)NCC2CCCO2)o1 (centres undefined),-4.63%
14,O=C(Cn1ncc(N2CCCC2)c(Br)c1=O)c1ccc(Cl)cc1,1.31%
15,O=C(c1ccc(S(=O)(=O)c2ccccc2)cc1)N1CCCCCC1,55.1% (active)
16,CN1C=CC=C/C1=C1\SC(=S)N(Cc2ccccc2)C1=O,-0.34%
17,O=C(Nc1ccccc1)N(Cc1cccnc1)Cc1ccco1,4.43%
18,CCOC(=O)c1sc(NC(=O)CSc2n[nH]c(CC)n2)nc1C,-7.68%
19,Cn1c(NN)nc2sc3c(c2c1=O)CCC3,-2.23%
20,CCOc1ccc(/C=C(/NC(=O)c2ccccc2)C(=O)NCCC(=O)O)cc1,-5.96%
21,CCOC(=O)C(=CNc1cccc(C)n1)C(=O)OCC,-3.94%
22,c1ccc(C2CCC(N3CCC(N4CCCCC4)CC3)CC2)cc1 (centres undefined),92.2% (active)
23,COc1ccc(N2C(=O)CC(Sc3n[nH]c(-c4ccc(C)cc4)n3)C2=O)cc1 (centres undefined),-3.19%
24,Cc1ccccc1OCc1nnc(SCC(=O)N2c3ccccc3Sc3ccc(Cl)cc32)o1,11.3%

row,Structure (SMILES),inhibition
1,Cc1cc(/C=C2/C(=N)N3C(=NC2=O)SN=C3S(C)(=O)=O)c(C)n1-c1ccccc1,3.11%
2,C=CCn1c(CNC(=O)c2ccco2)nnc1SCC(=O)c1ccc(OC)cc1,-7.42%
3,COc1ccc(CCn2c(=N)c(C(=O)NCc3ccco3)cc3c(=O)n4cccc(C)c4nc32)cc1,67.1% (active)
4,COC(=O)c1ccc(Cc2ccccc2)o1,-4.65%
5,Cc1cc(C)n(CCNCc2c(C(=O)N3C[C@@H](C)O[C@@H](C)C3)nc3ccc(Cl)cn23)n1,-6.81%
6,O=C1/C(=C\c2ccccc2Cl)SC(=S)N1CCC(=O)N1CCCc2ccccc21,97.9% (active)
7,CC(C)(C)NC(=O)NC(=O)COC(=O)Cc1ccc(Cl)cc1Cl,-4.1%
8,C=CCN1C(=O)C(O)(CC(=O)c2ccccn2)c2ccccc21 (centres undefined),3.64%
9,Cn1c(CCC(=O)OCC(=O)NCc2ccccc2Cl)nc(=O)c2ccccc21,-0.71%
10,COc1ccc(Nc2nc(Cl)nc(NCc3ccco3)n2)cc1,0.84%
11,COc1ccc(/C=C(\C#N)C(=O)NCCCn2ccnc2)cc1,55.7% (active)
12,C=CCNC(=O)CC12CC3CC(C1)CC(CC(=O)NCC=C)(C3)C2,-6.25%
13,CCOc1ccccc1Oc1cn[nH]c1-c1ccc(OC)cc1O,50.6% (active)
14,CCCCN1C(=S)NC[C@@H]1C(C)CC (some centres undefined),-1.31%
15,CCCc1[nH]nc2c1C(c1ccc(OC(=O)c3ccco3)cc1)C(C#N)=C(N)O2 (centres undefined),15.8%
16,Cc1ccc(C(=O)OCc2nc(N)nc(Nc3ccccc3C)n2)cc1,53.7% (active)
17,Cn1c(-c2sccc2OCc2cccc(C(F)(F)F)c2)n[nH]c1=S,14.1%
18,CCCCCN(C(=O)NC(=O)Nc1cccc(C)c1C)S(C)(=O)=O,-14.4%
19,Cc1cnc(NC(=O)CSc2nnc(-c3ccccc3)n2Cc2ccccc2)s1,12.5%
20,CCc1nnc(NC(=O)CCC(=O)O)s1,-2.47%
21,CC(C)c1nc(N2CCOCC2)c(C#N)c2c1COC(C)(C)C2,4.48%
22,CC12CN(NC(=O)c3ccc(Cl)cc3)C3(C#N)CC1CCC23C (centres undefined),7.74%
